Values joined by “and” are separate entries in the source; they are usually repeats but may differ in a detail not shown here. Identical values can stand only once. A number with no mark means an inactive call. Results filed as inconclusive are left out. A call without a number means that no potency is given here. Active and inactive are the calls of the source. Unless noted, calls follow the shape of the dose curve; as a rule, active = well fitted curve in the direction sought with a large enough effect; inconclusive = small, poorly fitted or top-dose-only effect, or another doubt; inactive = no such curve, though single readings can be large; an effect the other way counts as inactive or inconclusive. Peptide text beside a SMILES is read from it.
Key:
[1] = molecular target: ATP-dependent 6-phosphofructokinase (Trypanosoma brucei brucei) (UniProt O15648); assay: qHTS Assay to Find Inhibitors of T. brucei phosphofructokinase: hit validation (AID 492961);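 also: luminescence reports ADP formed as PFK phosphorylates fructose-6-phosphate with ATP; series mostly up to about 51 µM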
Sequence of ATP-dependent 6-phosphofructokinase (Trypanosoma brucei brucei) (O15648 whole entry, looked up): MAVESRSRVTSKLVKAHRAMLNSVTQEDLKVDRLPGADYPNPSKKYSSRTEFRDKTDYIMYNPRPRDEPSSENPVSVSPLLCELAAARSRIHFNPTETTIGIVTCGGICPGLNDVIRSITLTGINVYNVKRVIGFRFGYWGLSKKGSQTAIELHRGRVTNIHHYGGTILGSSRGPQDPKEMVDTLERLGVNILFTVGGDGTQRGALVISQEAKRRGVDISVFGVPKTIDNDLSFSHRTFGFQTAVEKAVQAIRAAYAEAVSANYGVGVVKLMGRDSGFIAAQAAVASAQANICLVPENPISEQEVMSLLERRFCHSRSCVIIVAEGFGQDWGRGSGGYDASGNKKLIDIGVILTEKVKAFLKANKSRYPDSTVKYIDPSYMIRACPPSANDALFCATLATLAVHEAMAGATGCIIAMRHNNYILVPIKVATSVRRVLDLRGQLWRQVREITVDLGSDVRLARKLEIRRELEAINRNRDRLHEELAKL
How it was run: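 Percent activity derived from corrected luminescence, normalized between 0x and 1x enzyme controls, then fitted to concentration-response curves. Conditions: 1.25 nM PFK, 0.1 mM ATP, 0.5 mM F6P, 45 min RT.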

[2] = molecular target: Ubiquitin carboxyl-terminal hydrolase 1 (Homo sapiens) (UniProt O94782); assay: Inhibitors of USP1/UAF1: Pilot qHTS (AID 504865); also: nearly all actives have a fitted effect of over 35% in size; also: potency is read from the fitted curve at half-maximal effect
Sequence of Ubiquitin carboxyl-terminal hydrolase 1 (Homo sapiens) (O94782 whole entry, looked up): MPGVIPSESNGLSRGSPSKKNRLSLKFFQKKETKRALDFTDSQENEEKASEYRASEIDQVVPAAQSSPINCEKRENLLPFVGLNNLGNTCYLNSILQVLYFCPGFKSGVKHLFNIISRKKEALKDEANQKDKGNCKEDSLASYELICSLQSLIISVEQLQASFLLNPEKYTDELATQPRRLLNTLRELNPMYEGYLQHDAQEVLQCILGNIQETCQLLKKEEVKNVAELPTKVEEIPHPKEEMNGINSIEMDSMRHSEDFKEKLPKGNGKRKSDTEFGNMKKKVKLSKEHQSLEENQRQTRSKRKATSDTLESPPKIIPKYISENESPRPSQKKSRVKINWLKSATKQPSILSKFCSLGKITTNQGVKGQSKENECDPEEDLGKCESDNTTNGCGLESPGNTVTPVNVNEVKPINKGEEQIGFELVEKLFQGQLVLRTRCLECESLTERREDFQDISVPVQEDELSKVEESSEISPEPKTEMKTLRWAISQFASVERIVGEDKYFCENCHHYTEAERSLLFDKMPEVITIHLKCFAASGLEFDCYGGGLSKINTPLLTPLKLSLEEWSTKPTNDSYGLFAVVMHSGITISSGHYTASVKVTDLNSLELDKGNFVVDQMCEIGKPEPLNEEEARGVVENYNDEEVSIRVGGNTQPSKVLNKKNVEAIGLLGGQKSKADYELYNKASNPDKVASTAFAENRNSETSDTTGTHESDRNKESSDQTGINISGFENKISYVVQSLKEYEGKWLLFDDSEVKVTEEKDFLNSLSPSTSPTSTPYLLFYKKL
How it was run: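 Enzyme-free wells gave the negative control, while test wells held 1nM USP1/UAF1 preincubated with compound for 15 min at room temperature. Ub-Rho at 150nM final started the reaction, and fluorescence at 480/540 nm was recorded kinetically.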

[3] = molecular target: DNA dC->dU-editing enzyme APOBEC-3G (Homo sapiens) (UniProt Q9HC16); assay: qHTS for inhibitors of Vif-A3G interactions: Validation (AID 588379)
Sequence of DNA dC->dU-editing enzyme APOBEC-3G (Homo sapiens) (Q9HC16 whole entry, looked up): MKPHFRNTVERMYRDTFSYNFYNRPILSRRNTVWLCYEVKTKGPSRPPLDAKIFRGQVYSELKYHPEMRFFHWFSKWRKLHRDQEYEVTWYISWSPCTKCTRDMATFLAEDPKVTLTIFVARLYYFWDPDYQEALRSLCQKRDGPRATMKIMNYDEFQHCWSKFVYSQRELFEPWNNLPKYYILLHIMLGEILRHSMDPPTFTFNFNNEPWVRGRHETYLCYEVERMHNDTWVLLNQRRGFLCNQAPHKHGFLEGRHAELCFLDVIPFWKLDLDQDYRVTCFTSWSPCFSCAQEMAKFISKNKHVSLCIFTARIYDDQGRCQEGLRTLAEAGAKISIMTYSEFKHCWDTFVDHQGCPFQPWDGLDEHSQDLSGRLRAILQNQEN
How it was run: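 Yellow fluorescence (Ex 488, Em 500-530) of Vif-coexpressing HeLa A3G-eYFP cells, scanned by Acumen cytometer, reports blocked A3G degradation. Cells plated at 700/well overnight at 37 deg C before compound addition, then a further overnight compound incubation at 37 deg C.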

[4] = molecular target: Thyrotropin-releasing hormone receptor (Homo sapiens) (UniProt P34981); assay: qHTS for Small Molecule Agonists and Allosteric Enhancers of Human TRH Receptor: Validation Screen for Agonists (AID 493127;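 active = calcium activation more than 3 SD above the typical response in the agonist read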;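 also: intracellular calcium rise by fluo-8 fluorescence before TRH EC20 addition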); settings: TRH receptor agonist cell assay; at 2 µM; hits give high values
Sequence of Thyrotropin-releasing hormone receptor (Homo sapiens) (P34981 whole entry, looked up): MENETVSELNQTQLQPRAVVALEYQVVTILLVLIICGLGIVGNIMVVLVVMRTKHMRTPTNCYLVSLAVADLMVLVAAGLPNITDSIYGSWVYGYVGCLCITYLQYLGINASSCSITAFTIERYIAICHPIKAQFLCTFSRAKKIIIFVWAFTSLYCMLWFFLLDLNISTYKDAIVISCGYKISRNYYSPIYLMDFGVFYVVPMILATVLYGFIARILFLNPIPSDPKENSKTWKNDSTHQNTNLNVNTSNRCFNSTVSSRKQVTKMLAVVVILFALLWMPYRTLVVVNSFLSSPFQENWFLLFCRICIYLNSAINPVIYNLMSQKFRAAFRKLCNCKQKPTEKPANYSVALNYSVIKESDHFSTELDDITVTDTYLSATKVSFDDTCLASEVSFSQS
How it was run: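 Compounds are added by online pintool to dye-loaded TRHR cells while fluorescence is recorded every second. A rise in calcium signal during the agonist read marks activation; a later 10 nM TRH addition (EC20) serves the separate enhancer mode.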

[5] = Validation screen for small molecules that induce DNA re-replication in SW480 colon adenocarcinoma cells (AID 504364)
How it was run: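 Image-based qHTS: compounds were incubated with SW480 cells for 48 hr, nuclei stained with Hoechst, and per-nucleus fluorescence intensity scanned to flag cells with excess DNA content.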

[6] = molecular target: Estrogen receptor (Homo sapiens) (UniProt P03372); assay: qHTS assay for small molecule antagonists of estrogen receptor alpha signaling (AID 588513; active = well fitted curve in the direction sought with a large enough effect in the signal ratio, with a control signal flat, not every such curve was filed as active; the % refers to the signal ratio)
Sequence of Estrogen receptor (Homo sapiens) (P03372 whole entry, looked up): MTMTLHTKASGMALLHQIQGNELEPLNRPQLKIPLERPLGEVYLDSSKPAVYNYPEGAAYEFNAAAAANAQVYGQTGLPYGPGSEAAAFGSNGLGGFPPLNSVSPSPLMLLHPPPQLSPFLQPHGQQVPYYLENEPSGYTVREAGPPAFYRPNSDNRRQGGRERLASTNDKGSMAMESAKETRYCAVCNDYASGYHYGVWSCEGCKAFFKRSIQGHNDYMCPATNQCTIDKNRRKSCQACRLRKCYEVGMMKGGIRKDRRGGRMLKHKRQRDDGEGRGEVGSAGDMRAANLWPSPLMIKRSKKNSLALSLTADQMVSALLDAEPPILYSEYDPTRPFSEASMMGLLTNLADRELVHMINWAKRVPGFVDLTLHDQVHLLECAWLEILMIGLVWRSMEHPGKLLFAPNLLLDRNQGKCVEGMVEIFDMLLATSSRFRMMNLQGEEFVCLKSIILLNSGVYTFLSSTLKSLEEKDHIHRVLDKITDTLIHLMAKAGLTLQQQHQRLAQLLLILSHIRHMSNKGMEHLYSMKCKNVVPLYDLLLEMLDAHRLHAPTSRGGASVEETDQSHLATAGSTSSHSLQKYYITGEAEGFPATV
How it was run: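 Antagonist-mode qHTS in ER-alpha-UAS-bla HEK 293 cells: compound titration, 0.5nM estradiol for 18 h, CCF4 fluorescence, Hill-derived IC50.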

[7] = molecular target: Estrogen receptor (Homo sapiens) (UniProt P03372); assay: qHTS assay for small molecule agonists of estrogen receptor alpha signaling (AID 588514; calls by dose curve; also: nearly all actives have a fitted effect of over 70% in size)
How it was run: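 Efficacy is expressed against 20 nM 17-beta-estradiol (100%) and DMSO basal (0%); EC50 from Hill equation. Assay: beta-lactamase reporter in ER-alpha-UAS-bla HEK 293 cells, 18 h compound incubation, CCF4 detection.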

[8] = molecular target: Glucocorticoid receptor (Homo sapiens) (UniProt P04150); assay: qHTS assay for small molecule agonists of glucocorticoid receptor signaling (AID 588532; active = well fitted curve in the direction sought with a large enough effect in the signal ratio, with a control signal flat; the % refers to the signal ratio); settings: HeLa MMTV-bla, beta-lactamase ratio, agonist, 18 h; hits give high values; percent of dexamethasone control, DMSO zero
Sequence of Glucocorticoid receptor (Homo sapiens) (P04150 whole entry, looked up): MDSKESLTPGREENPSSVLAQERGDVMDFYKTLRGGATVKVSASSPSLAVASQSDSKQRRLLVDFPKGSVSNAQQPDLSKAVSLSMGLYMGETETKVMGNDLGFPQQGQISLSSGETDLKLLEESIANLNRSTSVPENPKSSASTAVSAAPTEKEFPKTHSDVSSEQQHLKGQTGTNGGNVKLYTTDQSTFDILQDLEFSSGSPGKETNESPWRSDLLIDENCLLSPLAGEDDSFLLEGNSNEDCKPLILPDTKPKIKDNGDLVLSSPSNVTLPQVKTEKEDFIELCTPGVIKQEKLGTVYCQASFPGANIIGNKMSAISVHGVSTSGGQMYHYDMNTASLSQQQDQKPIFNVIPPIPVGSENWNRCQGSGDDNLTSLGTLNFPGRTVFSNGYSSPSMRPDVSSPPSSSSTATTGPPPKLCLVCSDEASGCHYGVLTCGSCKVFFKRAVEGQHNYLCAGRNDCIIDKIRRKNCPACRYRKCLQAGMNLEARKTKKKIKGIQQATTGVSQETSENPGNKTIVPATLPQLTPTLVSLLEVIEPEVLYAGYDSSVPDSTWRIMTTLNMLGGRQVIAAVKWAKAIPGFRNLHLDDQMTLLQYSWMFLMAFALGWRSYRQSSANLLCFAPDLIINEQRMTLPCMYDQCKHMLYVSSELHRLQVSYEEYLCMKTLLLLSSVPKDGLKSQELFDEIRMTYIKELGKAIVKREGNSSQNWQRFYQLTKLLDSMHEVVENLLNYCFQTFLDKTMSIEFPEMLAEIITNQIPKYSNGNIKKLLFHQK
How it was run: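 Titration series, up to 92 uM, applied to GRE-bla HeLa cells for 18 h at 37 C. Detection by CCF4 FRET substrate after 2 h at RT.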

[9] = qHTS for Inhibitors of Cell Surface uPA Generation: Validation Assay (AID 493164);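 also: RAW 264.7 macrophage cells exposed to compound for 18 h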
How it was run: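 ATP-Lite luminescence read-out: ATP remains high when uPA activity-dependent LF translocation into the cytoplasm is blocked. RAW 264.7 cells, 18 h compound exposure at 37 C; 7-point titration, 2.45 nM to 38.3 uM final.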

[10] = molecular target: Peptidyl-prolyl cis-trans isomerase NIMA-interacting 1 (Homo sapiens) (UniProt Q13526); assay: qHTS Validation Assay to Find Inhibitors of Pin1 (AID 504536; active = well fitted inhibition curve with a large enough effect in the polarisation, with a control signal flat, not every such curve was filed as active; the % refers to the polarisation)
Sequence of Peptidyl-prolyl cis-trans isomerase NIMA-interacting 1 (Homo sapiens) (Q13526 whole entry, looked up): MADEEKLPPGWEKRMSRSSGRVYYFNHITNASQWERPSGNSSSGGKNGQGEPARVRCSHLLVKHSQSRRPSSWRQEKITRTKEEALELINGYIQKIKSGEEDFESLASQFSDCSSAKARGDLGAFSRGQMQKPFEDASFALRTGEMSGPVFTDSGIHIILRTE
How it was run: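 Fluorescence polarization competition: compounds (titration) displace HiFluor-488-labeled Pin1-1b peptide from Pin1 (0.3 uM final) in pH 7.5 HEPES buffer with DTT, 10 min at room temperature; %Activity normalized to no-enzyme wells, curves fitted.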

[11] = molecular target: Phosphoglycerate kinase, glycosomal (Trypanosoma brucei brucei) (UniProt P07378); assay: qHTS Validation Assay to Find Inhibitors of Phosphoglycerate Kinase (AID 504547)
How it was run: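 In TEA buffer (100mM, pH 7.6) containing 5mM MgCl2 and 0.01% Tween-20, the GAPDH-coupled PGK reaction proceeded for 60 minutes at room temperature before a single luminescence reading using Kinase-Glo Plus.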

[12] = molecular target: phosphoglycerate mutase (Leishmania major) (UniProt Q4Q090); assay: qHTS Validation Assay to Find Inhibitors of Phosphoglycerate Mutase (AID 504548); settings: Potency: inhibition qHTS; also: potency is read from the fitted curve at half-maximal effect
Sequence of phosphoglycerate mutase (Leishmania major) (Q4Q090 1-553): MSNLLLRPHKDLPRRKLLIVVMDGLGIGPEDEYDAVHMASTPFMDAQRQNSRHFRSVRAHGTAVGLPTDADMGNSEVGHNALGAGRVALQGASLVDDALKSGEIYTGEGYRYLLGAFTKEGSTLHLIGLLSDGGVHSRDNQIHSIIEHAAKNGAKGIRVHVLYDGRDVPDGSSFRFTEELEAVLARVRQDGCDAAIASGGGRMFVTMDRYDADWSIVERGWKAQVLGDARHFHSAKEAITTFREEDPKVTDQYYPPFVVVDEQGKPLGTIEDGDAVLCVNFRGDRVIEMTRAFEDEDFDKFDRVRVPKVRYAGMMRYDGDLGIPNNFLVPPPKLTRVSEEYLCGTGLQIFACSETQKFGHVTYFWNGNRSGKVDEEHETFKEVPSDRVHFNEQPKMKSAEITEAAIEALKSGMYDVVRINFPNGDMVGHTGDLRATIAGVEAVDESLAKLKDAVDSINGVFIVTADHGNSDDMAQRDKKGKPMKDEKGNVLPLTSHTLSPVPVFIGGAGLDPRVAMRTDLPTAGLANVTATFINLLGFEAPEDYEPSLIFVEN
How it was run: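 Lm PGAM at 1.25 nM final with substrate in 100 mM TEA pH 7.6, 5 mM MgCl2, 0.01% Tween-20; 45 min at room temperature. Kinase-GloPlus added, 10 min, end-point luminescence read.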

[13] = molecular target: Bile acid receptor (Homo sapiens) (UniProt Q96RI1); assay: qHTS assay for small molecule antagonists of farnesoid X receptor signaling (AID 588526; calls by dose curve)
Sequence of Bile acid receptor (Homo sapiens) (Q96RI1 whole entry, looked up): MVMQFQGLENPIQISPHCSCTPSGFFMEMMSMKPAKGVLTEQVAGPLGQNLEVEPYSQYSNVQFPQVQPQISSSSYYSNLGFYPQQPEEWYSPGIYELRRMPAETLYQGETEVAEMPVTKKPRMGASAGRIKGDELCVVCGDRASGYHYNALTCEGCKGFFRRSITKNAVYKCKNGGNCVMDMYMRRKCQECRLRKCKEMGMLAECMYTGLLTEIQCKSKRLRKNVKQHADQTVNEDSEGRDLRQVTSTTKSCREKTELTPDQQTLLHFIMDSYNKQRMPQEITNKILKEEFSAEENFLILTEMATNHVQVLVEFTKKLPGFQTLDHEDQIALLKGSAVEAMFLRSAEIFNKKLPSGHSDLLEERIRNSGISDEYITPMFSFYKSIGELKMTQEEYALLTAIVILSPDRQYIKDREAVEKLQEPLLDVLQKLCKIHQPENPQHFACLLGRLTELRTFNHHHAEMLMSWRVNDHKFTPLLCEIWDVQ
How it was run: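 Concentration-response titrations were fitted to the Hill equation for half-maximal inhibition and maximal response, with data normalised to 50 uM chenodeoxycholic acid and DMSO control wells. Cells: FXR-UAS-bla HEK293T, dialyzed FBS.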

[14] = Validation screen for small molecules that induce genotoxicity in human embryonic kidney (HEK293T) cells expressing luciferase-tagged ELG1 (AID 493106); also: potency is read from the fitted curve at half-maximal effect
How it was run: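 Cells were dispensed at 2,000 per well, then 23 nL compound or DMSO was pinned in. After 16 hr at 37 °C and 5% CO2, ONE-Glo reagent was added. Luciferase activity was measured following 30 min at room temperature.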

[15] = qHTS for Inhibitors of ATXN expression: Validation (AID 588378); also: series mostly up to about 57 µM; nearly all actives have a fitted effect of over 75% in size
How it was run: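 After a 2 h attachment and 24 h compound incubation, HEK293-ATXN2-FFLuc wells are read for fluorescence at 405 nm excitation/525 nm emission as a viability measure, then for Bright-Glo luminescence reflecting ATXN2 expression.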

With `CN1C(C(=O)Nc2ccccn2)=C(O)c2sccc2S1(=O)=O` the outcome [1] was “inactive” and the Potency [2] was “inactive”.

With `COc1ccc(C2(C#N)CCC(C(=O)O)CC2)cc1OC1CCCC1` (centres undefined) the outcome [1] was “inactive” and the Potency [2] was “inactive”.

With `O=P(O)(O)C(O)(Cn1ccnc1)P(=O)(O)O` the outcome [1] was “inactive” and the Potency [2] was “inactive”.

In the case of `CN(C)C(=O)COC(=O)Cc1ccc(OC(=O)c2ccc(N=C(N)N)cc2)cc1`, the outcome [1] is reported as “inactive”.

With `CCN(CC)CCOc1ccc(Cc2ccccc2)cc1` the outcome [1] was “inactive”, the Potency [2] was “inactive” and the outcome [3] was “inactive”.

In the case of `Cc1nc2n(c(=O)c1CCN1CCC(c3noc4cc(F)ccc34)CC1)CCCC2`, the activation [4] is reported as 0.938% and the Potency [5] is reported as “inactive”.

For `CCc1nc(N)nc(N)c1-c1ccc(Cl)cc1`, the Potency [2] was “inactive”, the outcome [6] was “inactive” and the outcome [7] was “inactive”. The activation [8] was 6.7% and -0.85%.

With `Oc1ccc(OCc2ccccc2)cc1` the outcome [1] was “inactive” and the Potency [2] was “inactive”.

For `CN(C)c1ccc2nc3ccc(=[N+](C)C)cc-3sc2c1`, the outcome [7] was “inactive”.

With `CC(=O)N1CCN(c2ccc(OC[C@H]3CO[C@](Cn4ccnc4)(c4ccc(Cl)cc4Cl)O3)cc2)CC1` the outcome [9] was “inactive”, the Potency [5] was “inactive” and the outcome [10] was “inactive”. The Potency [11] was “inactive”, the Potency [12] was “inactive” and the outcome [3] was “inactive”. For the same compound, the outcome [7] was “inactive” and the activation [8] was 3.09%.

For `CN(c1nccc(=O)[nH]1)C1CCN(c2nc3ccccc3n2Cc2ccc(F)cc2)CC1`, the outcome [1] was “inactive” and the Potency [2] was “inactive”.

In the case of `N=C(N=C(N)N)N1CCOCC1`, the outcome [1] is reported as “inactive” and the Potency [2] is reported as “inactive”.

With `CCCCCCCCOc1ccccc1C(=O)Nc1ccc(C(=O)OCC[N+](C)(CC)CC)cc1` the Potency [2] was 79.4 µM (active).

In the case of `COC(=O)[C@H](Cc1ccccc1)NC(=O)[C@@H](N)CC(=O)O` (H-Asp-Phe-OMe), the outcome [1] is reported as “inactive”, the Potency [2] is reported as “inactive” and the outcome [6] is reported as “inactive”. The outcome [7] was “inactive”, the outcome [13] was “inactive” and the activation [8] was -0.956% and -8.82%.

In the case of `O=Nc1c(-c2c(O)[nH]c3cc(Br)ccc23)[nH]c2ccccc12`, the Potency [14] is reported as 0.92 µM (active), the activation [4] is reported as -8.62% and the outcome [9] is reported as “inactive”. The Potency [5] was “inactive”, the outcome [10] was “inactive” and the Potency [12] was 21.3 µM (active). The Potency [2] was “inactive” and the Potency [15] was “inactive”.

In the case of `NS(=O)(=O)c1cc(C(=O)O)c(NCc2ccco2)cc1Cl`, the outcome [6] is reported as “inactive” and the outcome [7] is reported as “inactive”.

`Nc1ccc(S(N)(=O)=O)cc1` gave an activation [8] of 9.11%.
